The campaign covered roughly 410,000 compounds. About 5,000 (1.2%) were called active. Where a call stands in place of a potency, no number is given. Inconclusive results (about 13%) are left out. Calls follow the shape of the dose curve; as a rule, active = well fitted inhibition curve with a large enough effect; inconclusive = small, poorly fitted or top-dose-only effect; inactive = no such curve, though single readings can be large or run the other way. Many of the other results were omitted from the sample, so actives are more common in it than they were.
Experiment: qHTS for Inhibitors of TGF-b; also: nearly all actives have a fitted effect of over 65% in size
Details: HepG2 CAGA-GFP TGF-b/SMAD3 reporter, GFP fluorescence, 18 h, TGF-beta stimulated, 500 pg/mL final; series mostly up to 46.1 µM
In short: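 HEPG2 CAGA-GFP, 1000 cells/well; 2 h settle, 37 C; cpd via pin tool; TGF-b 500 pg/mL final; 18 h, 37 C; GFP imaging ex488/em500-530; %Activity normalised to -TGF-b and +DMSO controls; CRC fit, curve class.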
Potency is read from the fitted curve at half-maximal effect.

SMILES | Potency
O=C(Nc1ccc(Cl)cc1)c1cnn2c1NC(=C1CC1)C=C2C(F)F | inactive
O=C(CCSCc1cccc(F)c1)NCc1ccccc1 | inactive
Fc1ccc(C(Nc2ccc(Cl)c(C(F)(F)F)c2)c2nnc(-c3ccccc3)o2)cc1 (stereo unspecified) | 10 µM (active)
CCN1CCC(O)(/C=C/c2ccc(C)cc2)C(C(=O)/C=C/c2ccc(C)cc2)C1 (stereo unspecified) | 11.2 µM (active)
CCc1ccc(NC(=O)Nc2ccncc2)cc1 | inactive
Cc1cc(Br)ccc1NC(=O)Cn1cnc2sc(C)c(S(=O)(=O)N3CCN(C)CC3)c2c1=O | inactive
CCOc1ccc(NC(=S)N2CCCCCC2)cc1 | inactive
C=CCSc1nsc(NC(=O)Nc2cccc(C(C)=O)c2)n1 | 3.55 µM (active)
CCOC(=O)CN1CCC(c2ccccc2)CC1 | inactive
O=C(COC(=O)C1CCCO1)Nc1nc(-c2ccc(F)cc2)cs1 (stereo unspecified) | inactive
O=[N+]([O-])c1cc(S(=O)(=O)N2CCCC2)ccc1NN=C1CCCC1 | inactive
Cc1ccc(CNC(=O)CSc2c(C)cnc3c2c(=O)n(C)c(=O)n3C)cc1 | inactive
CCc1nc2c(OCc3ccc(C(=O)OC)cc3)cccn2c1N(C)C(=O)C(C)C | inactive
O=C(C1CC1)N1CCc2cc(Br)cc(S(=O)(=O)N3CCN(c4ccccc4F)CC3)c21 | inactive
COc1ccc(C(=O)COC(=O)c2ccc([N+](=O)[O-])s2)cc1OC | inactive
Cc1ccc(S(=O)(=O)c2c(Nc3cccc(Cl)c3)sc(C(=O)c3ccc4c(c3)OCO4)c2N)cc1 | inactive
COc1ccc(-n2c(=O)c3ccccc3n(Cc3ccccc3Cl)c2=O)cc1 | inactive
O=C(Nc1ccc(Br)cn1)c1ccc([N+](=O)[O-])o1 | 10 µM (active)
Cc1cc(NC(=O)CC(C)C)cc(-c2nc3ncccc3o2)c1O | inactive
CC(C)(C)c1ccc(C(=O)Nc2ccc3c(c2)CCCN3C(=O)c2cccs2)cc1 | inactive
CCc1cc2c(cc(C(=O)OC)n2Cc2nc(-c3ccc(C)cc3)oc2C)s1 | inactive
CCOC(=O)C1CCN(C(=O)CSc2c3c(nc4ccc(Cl)cc24)CCCC3)CC1 | 15.8 µM (active)
CC(=O)c1ccc(NC(=O)CSc2c(C(C)C)cnc3c2c(=O)n(C)c(=O)n3C)cc1 | inactive
CCn1cc(C(=O)N2CCN(c3cc(Cl)ccc3C)CC2)c(=O)c2cc(S(=O)(=O)N3CCCC3)ccc21 | inactive
COc1cccc(CNC(=O)CCC(=O)N2CC3CCCN3c3ccccc32)c1 (stereo unspecified) | inactive
COc1cc(CC(=O)Nc2nc(-c3ccc(F)c(F)c3)cs2)cc(OC)c1OC | 11.2 µM (active)

SMILES | Potency
CC1CCc2c(nc3ncnn3c2Nc2ccc(OC(F)(F)F)cc2)C1 (stereo unspecified) | 15.8 µM (active)
OCCCNc1nccc(-c2cc(Nc3cccc(Cl)c3)ncn2)n1 | 0.447 µM (active)
O=[N+]([O-])c1ccc(C=Nc2ccc(Cl)cc2Cl)s1 | 10 µM (active)
O=C(NCc1ccc2c(c1)OCO2)C12CC3CC(CC(C3)C1)C2 | inactive
COC(=O)c1ccc(NC(=O)CSc2n[nH]c(-c3ccccc3)n2)cc1 | inactive
CCN(C(=O)Cn1cc(S(=O)(=O)N2CCN(c3ccccc3F)CC2)c2ccccc2c1=O)c1ccc(C)c(C)c1 | inactive
Nc1ccc(Nc2ccccc2)cc1 | 14.1 µM (active)
Cc1ccc(-c2cccc([C@H]3[C@@H]4C=CC[C@@H](C)[C@@H]4C(=O)N3Cc3ccccc3)c2)cc1 | 20 µM (active)
COc1ccc(C(C)(NC(C)=O)c2nc(-c3ccc(S(C)(=O)=O)cc3)cs2)cc1 (stereo unspecified) | inactive
COC(=O)c1ccc2nc(-c3ccc(Cl)cc3)c(Cc3cccc(F)c3)n2c1 | inactive
CCCCCCCNc1ccc(/C=C/c2ccnc3ccccc23)cc1 | inactive
COc1cc(OC)cc(-c2nc3nc(C)c(CCC(=O)Nc4ccccc4)c(C)n3n2)c1 | inactive
O=C(CSc1ncnc2scc(-c3ccccc3)c12)NCc1ccc2c(c1)OCO2 | inactive
CC1=C(C(=O)N(C(C)C)C(C)C)CC(CC(=O)NCCCCc2ccccc2)C(=O)N1CCC1=CCCCC1 (stereo unspecified) | 12.6 µM (active)
Oc1c(Cl)cc(Cl)c(Cl)c1Cc1c(O)c(Cl)cc(Cl)c1Cl | 5.62 µM (active)
O=C(COc1ccc(Br)cc1F)NC1CCN(Cc2ccccc2)CC1 | inactive
COc1ccc(CCNc2nc3c(-c4cccc(F)c4)nnn3c3ccccc23)cc1OC | inactive
CC(=O)Nc1cc(C(=O)NCc2ccc(F)cc2Cl)ccc1Sc1ccc(Cl)cc1 | inactive
O=C(C1CCCN(S(=O)(=O)c2cccc3nonc23)C1)N1CCN(c2ccccc2F)CC1 (stereo unspecified) | inactive
COc1ccccc1C(=O)Nc1ccc(Nc2ccccc2)cc1 | inactive
O=C(c1ccc(S(=O)(=O)N2CCCC2)cc1)N1CCN(c2ccccc2F)CC1 | inactive
Cc1c(C=O)c2ccccc2n1CCOc1ccccc1 | inactive
Cn1nc(-c2ccccc2)c(-c2ccccc2)c(C(=O)Nc2ccc(S(N)(=O)=O)cc2)c1=O | inactive
O=C(CSc1c2c(nc3ccc(Cl)cc13)CCCC2)NCc1ccco1 | inactive
COc1ccc(CCC(=O)NCc2ccc3c(c2)CCN3C(=O)c2ccc(F)cc2)cc1 | inactive
O=S1(=O)CC(N2CCC(Cc3ccccc3)CC2)CN1Cc1ccccc1 (stereo unspecified) | inactive

SMILES | Potency
CCN(CC)c1ccc(/C=C/c2c(C)cnc3ccc(C)cc23)cc1 | inactive
CCCN(CC1COc2ccccc2O1)C(=S)Nc1ccc(C)cc1 (stereo unspecified) | inactive
O=C(CCC(=O)N1CCN(S(=O)(=O)c2ccc(Cl)cc2)CC1)NCc1cccc(C(F)(F)F)c1 | 7.08 µM (active)
O=C(Nc1cc(C(F)(F)F)ccc1Cl)c1ccc2c(c1)CCN2S(=O)(=O)c1ccccc1 | inactive
C[N+]1(CC(=O)c2cccs2)CCOCC1 | inactive
COc1ccc(CCNC(=O)Cn2c(=O)n(-c3ccccc3)c(=O)c3c(C)c(C)sc32)cc1OC | inactive
COc1ccc2[nH]c3c(c2c1)CCN1C(=O)C(CC(=O)NCCCN(C)C)C[C@H](C(=O)N2CCOCC2)[C@@]31CCC1CCCC1 (stereo partly specified) | inactive
CCOc1ccc(CNC(=O)CCc2c(C)nn(-c3ccc(N4CCCCC4)nn3)c2C)cc1 | inactive
Cc1cc(C)nc(SC(C)C(=O)N/N=C/c2cccs2)n1 (stereo unspecified) | inactive
Cc1ccc(-c2nc3ccc(Cl)cn3c2Cc2ccccc2)cc1 | inactive
CCNC(=S)N1CCN(c2ncccn2)CC1 | inactive
Cc1ccc(-c2nc3ccc(Br)cn3c2Cc2ccccc2C(F)(F)F)cc1 | 14.1 µM (active)
O=C(O)c1ccc(Nc2nc(-c3ccccc3)c3cc(Br)ccc3n2)cc1 | inactive
O=C1/C(=C\c2ccc([N+](=O)[O-])cc2)CS(=O)(=O)C/C1=C/c1ccc([N+](=O)[O-])cc1 | 6.31 µM (active)
C[C@H]1CN(c2ccc(Br)cc2)C(=O)[C@@H]1CC(=O)Nc1ccc(Br)cc1 | inactive
Cc1cccc(CN2CCN(C3CN(Cc4ccccc4)S(=O)(=O)C3)CC2)c1 (stereo unspecified) | inactive
O=C1CCCC2=C1C(c1cccs1)CC(=O)N2c1ccc(F)cc1 (stereo unspecified) | inactive
Cc1ccc(S(=O)(=O)N/N=C(\c2ccccc2)C2CC2)cc1 | inactive
COc1ccc(N=C2SC(C(=O)Nc3ccc(F)cc3)CC(=O)N2C)cc1 (stereo unspecified) | inactive
Cc1cccc([C@@H]2[C@@H]3C(=O)N(Cc4ccccc4)C(=O)[C@@H]3[C@]3(C)C(=O)N(c4ccc(Br)cc4)C(=O)N23)c1 | inactive
COc1ccccc1CNc1nc(Nc2ccccc2Cl)c2sccc2n1 | inactive
CCOC(=O)c1ccc(NC(=O)Cn2c(=O)n(-c3ccc(C)cc3)c(=O)c3c2cnn3C)cc1 | inactive
CNc1nc(Nc2ccc(C)c(Cl)c2)nc(N)c1[N+](=O)[O-] | 11.2 µM (active)
COc1ccc(CCNc2ncnc3onc(-c4ccc(Cl)cc4)c23)c(OC)c1 | inactive
Cc1ccc2nc(CNC(=O)c3ccccc3)[nH]c2c1 | inactive
COc1cc(C(=O)CCc2ccc3c(c2)OCO3)cc(OC)c1OC | inactive

SMILES | Potency
Cc1ccc(-n2nnnc2CNC(=O)c2ccccc2C)cc1C | inactive
CCOc1ccccc1N(CC)C(=O)Nc1cn(C)c(=O)c2ccccc12 | inactive
CCc1nn(CCCC(=O)NCc2ccccc2OC)c(=O)c2cc3occc3n12 | inactive
O=C(NCc1ccc(F)cc1)c1ccc2nc(N3CCCCC3)sc2c1 | inactive
O=C(NCc1ccccc1)c1ccc2c(c1)nc1n2CCCCC1 | inactive
CN(c1ccccc1)S(=O)(=O)c1cc(C(=O)OCC(=O)N2CCN(C(=O)c3ccco3)CC2)ccc1Cl | 10 µM (active)
Cc1nnc(SCc2cc(=O)c3cc(F)ccc3[nH]2)n1C | inactive
O=C(c1ccc2c(c1)N(Cc1ccccc1F)C(=O)c1ccccc1S2(=O)=O)N1CCOCC1 | inactive
O=C(c1ccccc1F)N1CCC(c2nc3c(nnn3Cc3cccc(F)c3)c(=O)[nH]2)CC1 | inactive
Cc1cc2c(C)nc(N/N=C/c3ccccc3)nc2o1 | inactive
COc1ccc(-c2nc(CN3CCC(C(=O)NCCN(CC(C)C)CC(C)C)CC3)c(C)o2)cc1OC | inactive
Cc1ccc(S(=O)(=O)c2nc(-c3cccs3)oc2NCc2cccnc2)cc1 | inactive
O=C(COc1ccccc1C(=O)Nc1ccccc1)Nc1cccc(F)c1 | inactive
Cc1ccc(C(=O)NC23CC4CC(CC(C4)C2)C3)c(Cl)c1 | inactive
CCN(CCCNC(=O)c1ccc(Sc2ccc(C)cc2)c(NC(C)=O)c1)c1cccc(C)c1 | inactive
ClC/C=C/C[n+]1ccccc1Cl | inactive
CCCN(CCC)S(=O)(=O)c1ccc(C(=O)Nc2sc3c(c2C(=O)OC)CCN(CC)C3)cc1 | inactive
OC(Cc1ccc2ccccc2n1)c1ccc(Cl)c(Cl)c1 (stereo unspecified) | inactive
O=C(NCCN1CCOCC1)c1cc(Sc2cccc(Cl)c2)nc2ccccc12 | inactive
CCN(CC)CCNC(=O)Cn1ncc2c3ccccc3n(Cc3ccccc3C)c2c1=O | 14.1 µM (active)
CCCCNc1ccc(-c2nc(-c3ccncc3)no2)cc1[N+](=O)[O-] | inactive
COc1cc(-c2c(-c3ccc4c(c3)OCO4)noc2C)ccc1F | inactive
O=S(=O)(c1ccccc1)N1CCc2ccccc21 | inactive

Source: PubChem BioAssay AID588855 (National Center for Advancing Translational Sciences (NCATS), 2011)
